Source: PubChem BioAssay
For some of these results: Potency and affinity values are given separately. Calls of active or inactive are those of the source. Unless noted, no rule for the calls is given here.

Tests used:
[1] = antimalarial activity against Dd2 strain (AID 2302;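 active = growth inhibition above 50% at the single 2 µM test dose, taken to imply half-maximal potency below 2 µM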;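 also: 0% = DMSO untreated growth and 100% = chloroquine plus artemisinin killed control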); details: P. falciparum Dd2 in RBCs, LDH growth readout, 72 h; at 2 µM; hits give high values
[2] = human hepatoma cell viability loss – ATP luminescence, cytotoxicity control for P. falciparum antimalarial project, primary screen (AID 2303;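 active = inhibition above 50%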;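 also: 0% = DMSO wells and 100% = digitonin-killed cells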); details: HepG2 viability, 24-48 h, at 10 µM, hits give high values
[3] = target: L-lactate dehydrogenase (Plasmodium falciparum (isolate CDC / Honduras)) (UniProt Q27743); assay: PfLDH activity inhibition – cell lysate, 3D7 strain, counter-screen for P. falciparum growth inhibition project (AID 2304);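 also: 0% = vehicle and 100% = reference inhibitor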; details: P. falciparum 3D7 crude extract, LDH APAD/NBT absorbance; at 2 µM; hits give high values
[4] = inhibition of 3D7 malaria parasite growth – strain 3D7 (AID 2306);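 also: 0% = DMSO wells and 100% = chloroquine plus artemisinin control wells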; details: P. falciparum 3D7 erythrocytic growth, LDH absorbance, 72 h; at 2 µM; hits give high values
[5] = target: Calcium-dependent protein kinase 1 (Plasmodium falciparum (isolate 3D7)) (UniProt P62344); assay: PfCDPK1 kinase inhibitors, biochemical, TCAMS library (AID 1159585; cut-off not given, nearly all actives have IC50 up to about 0.98 µM;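 also: inhibitors leave more ATP so luminescence rises with inhibition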); details: recombinant PfCDPK1, Kinase-Glo ATP depletion luminescence
[6] = target: Plasmodium falciparum protein kinase 6 (PK6, PF3D7_1337100) (UniProt Q8IDW1); assay: PfPK6 kinase inhibitors, biochemical, TCAMS library (AID 1159586); details: recombinant PfPK6, Kinase-Glo ATP depletion luminescence
[7] = target: Protein kinase 7 (PK7), Plasmodium falciparum 3D7 (PF3D7_0213400) (UniProt Q7YTF7); assay: inhibition of Plasmodium PK7 catalytic activity – biochemical, TCAMS antimalarial set, Kinase-Glo luminescence (AID 1159587); details: recombinant PfPK7, Kinase-Glo ATP depletion luminescence
[8] = target: Calcium-dependent protein kinase 4 (Plasmodium falciparum (isolate 3D7)) (UniProt Q8IBS5); assay: PfCDPK4 kinase inhibitors, biochemical, TCAMS library (AID 1159588; cut-off not given, nearly all actives have IC50 up to about 0.91 µM); details: recombinant PfCDPK4, Kinase-Glo ATP depletion luminescence
Calcium-dependent protein kinase 4 (Plasmodium falciparum (isolate 3D7)), sequence (Q8IBS5 whole entry, looked up): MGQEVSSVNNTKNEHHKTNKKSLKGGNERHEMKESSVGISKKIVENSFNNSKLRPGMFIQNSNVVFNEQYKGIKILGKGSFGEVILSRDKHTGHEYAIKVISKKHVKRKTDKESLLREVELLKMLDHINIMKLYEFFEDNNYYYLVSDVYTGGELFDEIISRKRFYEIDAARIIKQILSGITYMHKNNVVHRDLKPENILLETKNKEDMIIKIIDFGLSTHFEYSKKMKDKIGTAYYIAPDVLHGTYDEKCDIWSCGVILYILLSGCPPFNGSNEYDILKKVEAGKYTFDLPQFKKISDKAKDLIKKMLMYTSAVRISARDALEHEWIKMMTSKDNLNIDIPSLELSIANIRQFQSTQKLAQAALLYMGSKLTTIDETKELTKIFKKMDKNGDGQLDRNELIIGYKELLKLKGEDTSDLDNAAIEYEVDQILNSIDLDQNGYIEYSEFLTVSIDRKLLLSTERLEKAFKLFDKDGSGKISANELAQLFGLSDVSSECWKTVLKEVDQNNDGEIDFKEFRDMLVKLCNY

Protein kinase 7 (PK7), Plasmodium falciparum 3D7 (PF3D7_0213400), sequence (Q7YTF7 1-343): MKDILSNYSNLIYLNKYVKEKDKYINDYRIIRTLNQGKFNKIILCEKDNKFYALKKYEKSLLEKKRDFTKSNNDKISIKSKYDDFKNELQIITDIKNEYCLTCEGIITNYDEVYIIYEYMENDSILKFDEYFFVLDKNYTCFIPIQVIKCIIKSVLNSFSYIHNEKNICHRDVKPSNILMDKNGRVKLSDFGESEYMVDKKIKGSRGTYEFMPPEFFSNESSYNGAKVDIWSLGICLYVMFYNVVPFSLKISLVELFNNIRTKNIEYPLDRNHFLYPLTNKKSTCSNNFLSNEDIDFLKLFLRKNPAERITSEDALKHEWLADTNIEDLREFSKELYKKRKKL
Calcium-dependent protein kinase 1 (Plasmodium falciparum (isolate 3D7)), sequence (P62344 whole entry, looked up): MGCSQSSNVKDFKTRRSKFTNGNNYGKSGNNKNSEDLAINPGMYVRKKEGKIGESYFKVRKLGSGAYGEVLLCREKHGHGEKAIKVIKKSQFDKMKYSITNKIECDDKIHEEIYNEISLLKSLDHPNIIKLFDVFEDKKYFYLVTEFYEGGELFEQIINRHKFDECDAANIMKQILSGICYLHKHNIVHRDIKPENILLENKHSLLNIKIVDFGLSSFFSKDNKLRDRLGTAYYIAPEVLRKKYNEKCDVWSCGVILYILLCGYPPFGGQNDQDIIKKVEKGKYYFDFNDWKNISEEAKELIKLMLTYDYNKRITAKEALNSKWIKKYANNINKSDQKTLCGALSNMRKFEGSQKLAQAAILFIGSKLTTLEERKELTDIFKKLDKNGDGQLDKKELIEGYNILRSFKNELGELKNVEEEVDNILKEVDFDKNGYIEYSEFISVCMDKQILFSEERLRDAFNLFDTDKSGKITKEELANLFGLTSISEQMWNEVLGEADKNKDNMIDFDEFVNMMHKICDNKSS
Plasmodium falciparum protein kinase 6 (PK6, PF3D7_1337100), sequence (Q8IDW1 1-305): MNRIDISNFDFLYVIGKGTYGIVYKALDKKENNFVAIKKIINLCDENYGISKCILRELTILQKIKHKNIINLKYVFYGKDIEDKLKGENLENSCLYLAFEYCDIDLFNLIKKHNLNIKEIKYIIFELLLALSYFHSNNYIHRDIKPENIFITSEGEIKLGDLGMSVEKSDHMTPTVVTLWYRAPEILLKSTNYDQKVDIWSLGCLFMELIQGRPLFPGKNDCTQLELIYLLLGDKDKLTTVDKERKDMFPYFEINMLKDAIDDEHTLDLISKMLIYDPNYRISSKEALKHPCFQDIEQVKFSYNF
L-lactate dehydrogenase (Plasmodium falciparum (isolate CDC / Honduras)), sequence (Q27743 whole entry, looked up): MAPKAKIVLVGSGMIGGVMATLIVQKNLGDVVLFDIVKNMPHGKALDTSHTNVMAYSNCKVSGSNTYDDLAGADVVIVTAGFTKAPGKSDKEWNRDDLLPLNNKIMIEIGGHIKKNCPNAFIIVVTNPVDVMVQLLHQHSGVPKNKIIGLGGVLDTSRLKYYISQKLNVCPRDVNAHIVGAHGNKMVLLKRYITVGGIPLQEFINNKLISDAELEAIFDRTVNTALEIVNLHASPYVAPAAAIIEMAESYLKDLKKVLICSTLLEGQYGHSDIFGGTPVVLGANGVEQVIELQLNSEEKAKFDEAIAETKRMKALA

O=C(Nc1cccc(-c2ccc(-c3nc4ccc(C(F)(F)F)cc4[nH]3)cc2)c1)Nc1ccc(Cl)c(Cl)c1
active: growth inhibition [1] 51% | inhibition [2] 93% | growth inhibition [4] 100%
inactive: inhibition [3] -2% | outcome [5] | outcome [6] | outcome [7] | outcome [8]

Cc1cc(Nc2cccc(C(F)(F)F)c2)nc(N)n1
active: growth inhibition [4] 98%
inactive: growth inhibition [1] 24% | inhibition [2] 5% | inhibition [3] 1% | outcome [5] | outcome [6] | outcome [7] | outcome [8]

CCCN(Cc1nnc(-c2ccco2)o1)C(=O)C1CCN(c2ncc(C(F)(F)F)cc2Cl)CC1
active: growth inhibition [1] 92% | growth inhibition [4] 98%
inactive: inhibition [2] 19% | inhibition [3] -6% | outcome [5] | outcome [6] | outcome [7] | outcome [8]

O=S(=O)(NCCN1CCCC1)c1ccc(-c2cccc(CNCc3ccc(F)cc3)c2)cc1F
active: growth inhibition [4] 97%
inactive: growth inhibition [1] 36% | inhibition [2] 43% | inhibition [3] -1% | outcome [5] | outcome [6] | outcome [7] | outcome [8]

O=C(/C=C/c1ccc(Cl)c(Cl)c1)N1CCC(CCN2CCC(c3c[nH]c4cnccc34)CC2)CC1
active: growth inhibition [1] 100% | inhibition [2] 93% | growth inhibition [4] 101%
inactive: inhibition [3] -2% | outcome [5] | outcome [6] | outcome [7] | outcome [8]

CC(C)Sc1nc2c(c(=O)n1CCc1ccccc1)C1(CCCC1)Cc1ccccc1-2
active: growth inhibition [1] 88% | growth inhibition [4] 102%
inactive: inhibition [2] -3% | inhibition [3] -4% | outcome [5] | outcome [6] | outcome [7] | outcome [8]

CCCCCCc1cnc2nc(N)nc(N)c2c1C
active: inhibition [2] 67% | growth inhibition [4] 93%
inactive: growth inhibition [1] 20% | inhibition [3] -8% | outcome [5] | outcome [6] | outcome [7] | outcome [8]

c1cncc(Oc2ccc(Nc3ccnc4cc(-c5cccc(CN6CCOCC6)c5)ccc34)cc2)c1
inactive: inhibition [2] 14% | inhibition [3] 5% | outcome [5] | outcome [6] | outcome [7] | outcome [8]
active: growth inhibition [1] 100% | growth inhibition [4] 101%

N#Cc1ccc(CN2CCC(NC(=O)c3ccc(-c4nnc(-c5cccc6ccccc56)o4)cc3)CC2)cc1
active: growth inhibition [4] 98%
inactive: growth inhibition [1] 14% | inhibition [2] 37% | inhibition [3] -2% | outcome [5] | outcome [6] | outcome [7] | outcome [8]

CC1(C)CC(=O)c2c(O)cc(OCc3ccncc3)cc2O1
inactive: growth inhibition [1] 47% | inhibition [3] -1% | outcome [5] | outcome [6] | outcome [7] | outcome [8]
active: inhibition [2] 80% | growth inhibition [4] 92%

O=C(/C=C/c1ccc(Cl)cc1)NCCCCCN1CCC(C(=O)Nc2ccc(Cl)c(Cl)c2)CC1
active: growth inhibition [4] 100%
inactive: growth inhibition [1] -4% | inhibition [2] 47% | inhibition [3] -3% | outcome [5] | outcome [6] | outcome [7] | outcome [8]

COCCNC(=O)c1ccc(OC2CCN(CC(C)=Cc3ccccc3)CC2)c(Cl)c1
inactive: inhibition [2] 18% | inhibition [3] 2% | outcome [5] | outcome [6] | outcome [7] | outcome [8]
active: growth inhibition [1] 95% | growth inhibition [4] 94%

CC(C)c1ccc(CN2CCC(NC(=O)c3ccc(-c4cccc(Cl)c4)s3)CC2)cc1
active: inhibition [2] 50% | growth inhibition [4] 82%
inactive: growth inhibition [1] 6% | inhibition [3] 3% | outcome [5] | outcome [6] | outcome [7] | outcome [8]

Clc1ccc2c(NCc3ccc4c(c3)OCO4)ccnc2c1
inactive: inhibition [2] 6% | inhibition [3] 1% | outcome [5] | outcome [6] | outcome [7] | outcome [8]
active: growth inhibition [1] 97% | growth inhibition [4] 101%

O=S(=O)(c1cccc(Br)c1)N1CCCCC(c2ccc(C(F)(F)F)cc2)=N1
active: growth inhibition [1] 92% | growth inhibition [4] 91%
inactive: inhibition [2] 30% | inhibition [3] -4% | outcome [5] | outcome [6] | outcome [7] | outcome [8]

Oc1c(C(Nc2ccccn2)c2ccc(Cl)cc2Cl)ccc2cccnc12 (stereo not given)
inactive: inhibition [2] 42% | inhibition [3] 1% | outcome [5] | outcome [6] | outcome [7] | outcome [8]
active: growth inhibition [1] 60% | growth inhibition [4] 88%

O=C(Nc1cccc(OCc2ccccc2)c1)c1ccc(CN2CCC(Cc3ccccc3)CC2)cc1
active: growth inhibition [4] 100%
inactive: growth inhibition [1] 27% | inhibition [2] 41% | inhibition [3] 3% | outcome [5] | outcome [6] | outcome [7] | outcome [8]

C=Cc1ccc(-c2c(C)[nH]c(C)c(Br)c2=O)cc1
active: growth inhibition [1] 96% | growth inhibition [4] 98%
inactive: inhibition [2] -2% | inhibition [3] -3% | outcome [5] | outcome [6] | outcome [7] | outcome [8]

CCc1ccc(C(=O)NC(=O)c2ccccc2O)cc1
inactive: inhibition [2] -4% | inhibition [3] 1% | outcome [5] | outcome [6] | outcome [7] | outcome [8]
active: growth inhibition [1] 84% | growth inhibition [4] 95%

CNCc1ccc(-c2ccc3ccnc(N)c3c2)cc1
inactive: inhibition [2] 46% | inhibition [3] 5% | outcome [5] | outcome [6] | outcome [7] | outcome [8]
active: growth inhibition [1] 98% | growth inhibition [4] 94%
